Anthrax LF prot: blocks Bacillus anthracis lethal factor protease. multiplex microsphere protease cleavage assay, LF. inhibition, % at 10 µM. hit rate 0.12% among 360,000; further: plate controls were buffer without enzyme for full effect and enzyme alone for no effect
BoNT F protease: BoNT F light chain protease inhibition; Multiplex microsphere protease cleavage assay, flow cytometry; inhibition, % at 10 µM; hit rate 0.22% among 360,000; in the data active means inhibition above about 35%, passing the limit was not always enough; inconclusive means no clear call, values can overlap the other calls; further: plate controls were buffer without enzyme for full effect and enzyme alone for no effect
BoNT A protease: inhibitors of Botulinum neurotoxin A light chain protease; multiplex microsphere protease substrate cleavage, flow cytometry; inhibition, % at 10 µM; hit rate 0.17% among 360,000; further: plate controls were buffer without enzyme for full effect and enzyme alone for no effect
FBA Mtb inh: Mtb fructose-bisphosphate aldolase inhibition | P9WQA3 | purified M. tuberculosis FBA, fluorescence read-out | inhibition, % at 1 µM | hit rate 2.3% among 360,000 | AID 588726; in the data active means inhibition above about 27%;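 further: 0% = vehicle and 100% = reference inhibitor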
Autofluor counter: flagged as autofluorescent in microsphere protease counterscreen | fluorescence intensity (test concentration not listed) | hit rate 3.1% among 360,000 | compound autofluorescence counterscreen, microsphere flow cytometry; active compounds read high; in the data active means fluorescence intensity above about 16000; inconclusive means no clear call, values can overlap the other calls
GDH-TPI inh: counter-screen for M. tuberculosis FBA inhibitors: GDH-TPI coupled enzymes; AID 588335; GDH-TPI coupled enzyme counterscreen, NADH absorbance; hit rate 1.2% among 360,000; inhibition, % at 4.8 µM; in the data active means inhibition above about 30%;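 further: 0% = DMSO wells and 100% = wells lacking the enzyme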
* = called active by the depositor; ? = inconclusive; . = no result given; + = active, no number. Rows were chosen to be rich in hits. Some 6.6% of all compounds tested hit in one or more screens of this group. Unless noted, no stated cut-off is given here; in the data, active means inhibition above about 30%; inconclusive means no clear call, values can overlap the other calls; inactive means below that.

SMILES | Anthrax LF prot | BoNT F protease | BoNT A protease | FBA Mtb inh | Autofluor counter | GDH-TPI inh
O=C1CC(SCc2nc3ccccc3[nH]2)C(=O)N1c1ccc(F)c(Cl)c1 (stereo unspecified) | -4.0 | -2.6 | -0.1 | 3.1 | 22834* | -15.2
CCCCNC(=O)c1[nH]c(=O)cnc1-c1ccccc1 | -3.3 | 3.6 | -0.2 | 2.6 | 5263 | .
CC(C)CCN1CCN(CC(c2ccccc2)c2ccccc2)CC1CCO (stereo unspecified) | -5.4 | -4.9 | 0.2 | 1.0 | 4609 | 6.2
CC1(C(=O)NC2CCCC2)CCC(=O)N1Cc1ccccc1 (stereo unspecified) | -2.9 | 0.2 | ? | -0.6 | 23334* | -1.2
COc1c(C=O)c2c(c(OC)c1OC)-c1ccc(OC)c(=O)cc1C(NC(C)=O)CC2 (stereo unspecified) | -8.2 | -8.4 | 0.1 | 1.1 | 2900 | 31.9*
Cc1ccc(F)cc1C(=O)N1CCCCC1c1cc(C(=O)Nc2cccc(C#N)c2)no1 (stereo unspecified) | -8.3 | -3.8 | -1.0 | 0.0 | 3861 | 5.5
O=S(=O)(NCc1ccc2c(c1)OCO2)c1ccc(F)cc1 | -17.4 | -20.2 | 0.6 | 0.7 | 3274 | 3.7
CCOC(=O)C1CCCN(C(=O)c2ccc(OC)cc2)CC1 (stereo unspecified) | -3.8 | -5.5 | -0.3 | 0.8 | 3909 | 0.9
CCc1cccc(CC)c1NC(=O)COC(=O)c1cccc(-c2ccc(OC(C)=O)cc2)c1 | 0.0 | -5.8 | -1.2 | 0.9 | 1972 | 5.3
O=C(O)C1C2CCCCC2=C2CCCCC2C1C(=O)O (stereo unspecified) | -0.1 | 2.7 | ? | 0.8 | 18813* | 0.0
CN(C)NC(=S)NC1CCS(=O)(=O)C1 (stereo unspecified) | -12.5 | ? | 4.9 | 2.2 | 3281 | 11.6
Cc1cc(C(=O)N/N=C/c2ccc3c(c2)OCO3)c2ccccc2n1 | 6.4 | ? | -0.5 | -1.7 | ? | 40.5*
COC(=O)c1ccc2c(=O)n(NC(C)=O)c(=S)[nH]c2c1 | -2.6 | -4.9 | -2.1 | 1.4 | 23622* | 10.6
CCN(CC)CCNc1nc(-c2ccco2)c2c(c1C#N)CC(C)(C)OC2 | -8.3 | -2.6 | 0.5 | 25.2 | 8895 | 12.5
Cc1cc(-c2nc3cccnc3s2)ccc1NS(=O)(=O)c1ccc2c(c1)OCCO2 | -9.1 | -6.3 | -0.3 | + | 4467 | 30.6
O=C(CSc1nnc2c(Cl)cc(C(F)(F)F)cn12)Nc1ccc2c(c1)OCO2 | -4.4 | 1.9 | ? | -0.2 | 20358* | 8.7
N=c1c(C(=O)NCc2ccc(F)cc2)cc2c(=O)n3ccccc3nc2n1CC1CCCO1 (stereo unspecified) | 0.1 | 6.2 | 2.4 | + | 3489 | 13.4
CN1CCCN(C(=O)CC(c2ccccc2)c2ccccc2)CC1 | -0.4 | -0.5 | 0.2 | 3.8 | 2164 | -2.6
O=CNc1c(Cl)cc2c(c1Cl)Cc1cc([N+](=O)[O-])ccc1-2 | 0.6 | 2.2 | 1.1 | -3.4 | 3382 | 13.6
CCN(CC)C(=O)c1sc2nc(-c3ccccn3)[nH]c(=O)c2c1C | 0.6 | -2.2 | -2.5 | 9.0 | 3580 | 29.9
Cc1ccc(S(=O)(=O)NCc2ccc(C(=O)NC3CC3)cc2)cc1 | 5.6 | -4.0 | 4.3 | 2.5 | 9834 | -4.8
O=[N+]([O-])c1c(Nc2ccccc2O)cc(N2CCOCC2)c2nonc12 | 1.2 | 20.4 | 1.4 | -15.4 | 5145 | 32.5*
CN(C)S(=O)(=O)N1CCN(S(=O)(=O)N(C)C)CC1 | -6.1 | -2.4 | -0.5 | 1.9 | 6453 | 9.5
C=CCn1c(O)c(N=NC(=O)C(O)c2ccccc2)c2ccccc21 (stereo unspecified) | -6.5 | -8.8 | -0.1 | 3.0 | ? | 38.8*
Cc1ccc(Cn2ccc(-c3cnc(-c4ccccc4)s3)n2)cc1 | -1.6 | -16.3 | -0.3 | 52.4* | 2285 | 25.7
SMILES | Anthrax LF prot | BoNT F protease | BoNT A protease | FBA Mtb inh | Autofluor counter | GDH-TPI inh
Cc1ccc([C@@H]2CC=C(C(=O)O)[C@H](c3ccccc3)N2S(=O)(=O)c2ccccc2C)cc1 | -6.0 | -0.1 | 0.1 | 1.0 | 3491 | 2.8
Cc1ccc2nc(-c3ccccc3N)[nH]c2c1 | -2.3 | -3.4 | 0.2 | + | 2215 | 6.3
O=C(NCc1cccnc1)c1[nH]c(C(F)(F)F)nc1-c1ccccc1 | 3.7 | -1.6 | -0.5 | 4.9 | 5890 | .
CC(NC(=O)Nc1ccc2c(c1)OCO2)C1CCCO1 (stereo unspecified) | -1.4 | 1.6 | 1.0 | -6.8 | 23219* | 0.0
COc1ccc(N2CCN(CC(=O)Nc3ccc(C)c(C)c3)CC2)cc1 | 16.4 | ? | -4.4 | -0.7 | 3196 | -0.8
CC[C@@]1(C(=O)OC)N[C@H](CN(C)C(=O)COC)[C@@H]2C(=O)N(Cc3ccccc3)C(=O)[C@@H]21 | -0.9 | -7.0 | -0.1 | -2.7 | 3856 | 0.9
CN(C(=O)NC1CCCCC1)c1ccccc1 | 1.2 | -3.4 | -0.6 | -1.9 | 3546 | -0.3
O=C(NCc1ccccc1)C(Cc1ccccc1)N1C(=O)C2C3CCC(C3)C2C1=O (stereo unspecified) | -16.1 | 9.7 | 8.8 | -1.1 | 16697* | -8.3
COc1ccc(C2=NOC(C(=O)NC3CCCCC3)C2)cc1OC (stereo unspecified) | -1.7 | 3.4 | 0.3 | 0.5 | 23218* | 2.8
C=CC(c1ccccc1)C(C(=O)c1ccccc1)N(C)C (stereo unspecified) | -5.3 | -4.0 | -1.7 | 0.7 | 4273 | 6.0
Nc1cc(-c2ccccc2)n2c(n1)nc1ccccc12 | 0.1 | -4.4 | 0.7 | 3.8 | 4408 | 2.2
COc1ccc(NC(=O)Cn2nc(C(F)(F)F)c3c2CCCC3)cc1OC | -1.6 | -7.1 | ? | 1.4 | 22117* | 3.8
COc1cc(/C=N/NC(=O)Cc2ccccc2)cc([N+](=O)[O-])c1O | -3.3 | -28.3 | -3.9 | -7.3 | 3658 | 58.6*
COC(=O)CC1NCCNC1=O (stereo unspecified) | -8.1 | 3.9 | 0.7 | 0.6 | 9025 | 5.5
O=C(Nc1ccc(F)cc1)c1cccnn1 | -13.2 | -6.8 | -2.4 | -0.6 | 3489 | -1.3
COc1ccc(/C=C/C(=O)Nc2ccc3nc4n(c(=O)c3c2)CCCC4)cc1OC | -2.8 | -1.3 | -0.7 | -0.3 | 4433 | 36.5*
O=C(Cn1cc([N+](=O)[O-])cn1)Nc1ccn(Cc2c(F)c(F)c(F)c(F)c2F)n1 | -1.1 | -1.2 | 0.5 | 2.5 | 22598* | 0.4
COc1ccc(/C(C)=N/NC(=O)CNC(=O)Cc2ccccc2)c(OC)c1 | 20.9 | 38.5* | 2.2 | 3.2 | 3753 | 0.0
O=C(CSc1nnnn1-c1ccccc1)NCc1cccs1 | 0.7 | -1.7 | -0.5 | -1.6 | 16730* | 4.4
O=C(Cc1cccc(NC(=O)C2CCN(C(=O)C3CCC3)CC2)c1)Nc1cccc(C(=O)N2CCCC2)c1 | 1.3 | -6.5 | -0.1 | 1.2 | 2997 | 1.7
